Measured potencies and affinities stand elsewhere.

The test system of one assay is Klebsiella pneumoniae. The settings on record: Concentration 32 ug.mL-1; ASSAY_TEST Inhibition of Bacterial Growth; detection method Absorption (OD600); MEDIA CAMHB; plate type 384well; NBS; CORNING #3640; time 18 hr.
In the case of `OCc1cc2ccccc2[nH]1`, the Inhibition (in general, the relative decrease from the control value, in per cent) stood at 6.48%.

Consider `N#Cc1c(N)nc(N2CCCCC2)c(C#N)c1-c1ccccc1`, for which the Inhibition was found to be 2.6%.

Consider `COC(=O)C1CCN(Cc2ccccc2)CC1`, for which the Inhibition turned out to be 4.25%.

For `COC1(N)Oc2ccc3ccccc3c2C(c2ccccc2)C1(Br)C#N` (stereo not given), the Inhibition was -5.7%.

As for `COc1nc2ccccc2cc1C=O`, the Inhibition is listed as -3.66%.

For the molecule `CCOC(=O)C1=C(C)OC(N)=C(C#N)C1c1ccccc1OC` (stereo not given), the Inhibition is 15.52%.

On to `COc1ccc(CNNC(=O)c2cc3ccccc3[nH]2)cc1`, for which the Inhibition was -6.62%.

Regarding `CC(C(=O)O)c1c[nH]c2ccccc12` (stereo not given), the Inhibition is reported as 21.1%.

Turning to `CN(C)c1cccc(C(=O)c2cccc(N(C)C)c2)c1`, the Inhibition is on record as 6.77%.

In the case of `C/C(Cc1ccccc1)=N\NC(=O)c1c[nH]c2ccccc12`, the Inhibition is -16.37%.

On to `COc1nc(Cl)c(C#N)c(-c2ccccc2)c1C#N`, for which the Inhibition is on record as 0.27%.

For `N#CC1=C(Cl)Oc2c(ccc3ccccc23)C1c1ccccc1` (stereo not given), the Inhibition is 10.59%.

On to `CCOC(=O)c1cc2c(N)c3c(nc2nc1C)CCCC3`, for which the Inhibition is on record as -0.45%.

Regarding `CCOC(=O)N/N=C/c1ccccc1`, the Inhibition is on record as 8.83%.

For `c1ccc(Cn2ccc3ccccc32)cc1`, the Inhibition is recorded as 13.32%.

In the case of `C=C1CN(C)c2c(C#N)cc(C#N)c(=N)n21`, the Inhibition turned out to be 9.83%.

For `CCOC(=O)c1cc2cc(OC)ccc2n1C`, the Inhibition is listed as -11.12%.

On to `Cl.N#Cc1c(N)nc(NCCO)c(C#N)c1-c1ccccc1`, for which the Inhibition is recorded as 7.62%.

For the molecule `Cc1nc2c3cnn(-c4ccccc4)c3ncn2n1`, the Inhibition is reported as 15.65%.

In the case of `N#CC1(Br)C(=NBr)Oc2ccc3ccccc3c2C1c1cccc([N+](=O)[O-])c1` (stereo not given), the Inhibition amounted to 8.04%.

Consider `COc1cccc(C2c3ccc4ccccc4c3OC(=NBr)C2(Br)C#N)c1` (stereo not given), for which the Inhibition came to 5.65%.

Consider `N#Cc1cccnc1N`, for which the Inhibition is recorded as 16.36%.

For the molecule `NNC(=O)CCc1c[nH]c2ccccc12`, the Inhibition amounted to 5.25%.

As to `CCCC(C)NNC(=O)Cc1c[nH]c2ccccc12` (stereo not given), the Inhibition is 6.53%.

With `Cc1ccc2[nH]c(=O)c(C=O)cc2c1`, the Inhibition was found to be 6.41%.

In the case of `O=C(NNCc1ccco1)c1cc2ccccc2[nH]1`, the Inhibition worked out at 1.78%.

As for `CC(C)CC(C)NNC(=O)c1cc2ccccc2[nH]1` (stereo not given), the Inhibition is -2.7%.

As for `COc1ccc(C2c3c(ccc4ccccc34)OC(=N)C2(Br)C#N)cc1OC` (stereo not given), the Inhibition is recorded as 2.61%.

In the case of `O=C1OC(c2ccc([N+](=O)[O-])cc2)=NC1=Cc1ccccc1`, the Inhibition was 6.09%.

`CC(=O)C(=Cc1ccccc1)C(=O)O[C@H]1C[C@H](C)CC[C@H]1C(C)C`: the Inhibition is recorded as 13.75%.

Take `CCOC(=O)C1=C(C)NC(N)=C(C#N)C1c1ccc(OC)cc1` (stereo not given): the Inhibition came out at 13.36%.

Turning to `COc1ccc2c(c1)cc(CN(C)C)n2C`, the Inhibition worked out at 9.15%.

As to `NC1(C(=O)O)CC1c1ccc2c(c1)OCO2` (stereo not given), the Inhibition amounted to 1.95%.

`Cc1ccc(C2C(C#N)=C(N)Oc3c2ccc2ccccc32)cc1` (stereo not given): the Inhibition is 1.87%.

Consider `C#CCN1CCc2nc3nc(N4CCCC4)c(C#N)cc3c(N)c2C1`, for which the Inhibition is 10.68%.

As to `CN(C)c1nc(N)c(C#N)c(-c2ccccc2)c1C#N`, the Inhibition is reported as -2.21%.

As for `Cc1nc2c3cnn(-c4ccccc4)c3nc(C)n2n1`, the Inhibition stood at 15.01%.

On to `C#CCNc1nc(NC2CCN(Cc3ccccc3)CC2)c(C#N)c(-c2ccccc2)c1C#N`, for which the Inhibition is recorded as -8.37%.

On to `Cc1nc2c(cc1C#N)c(N)nn2C`, for which the Inhibition is listed as 19.03%.

Regarding `COc1ccc(-c2cc(-c3cc4c(OC)ccc(OC)c4nc3Cl)cc(=O)[nH]2)cc1`, the Inhibition is given as 5.89%.

In another assay the test system is Candida albicans. The settings on record: 32 ug/mL.
For `OCc1cc2ccccc2[nH]1`, the Inhibition worked out at 2.35%.

`N#Cc1c(N)nc(N2CCCCC2)c(C#N)c1-c1ccccc1`: the Inhibition amounted to 1.97%.

Regarding `COC(=O)C1CCN(Cc2ccccc2)CC1`, the Inhibition was found to be 4.82%.

As for `COC1(N)Oc2ccc3ccccc3c2C(c2ccccc2)C1(Br)C#N` (stereo not given), the Inhibition was 8.36%.

`COc1nc2ccccc2cc1C=O`: the Inhibition stood at 6.13%.

As to `CCOC(=O)C1=C(C)OC(N)=C(C#N)C1c1ccccc1OC` (stereo not given), the Inhibition came out at 23.3%.

Consider `COc1ccc(CNNC(=O)c2cc3ccccc3[nH]2)cc1`, for which the Inhibition came to 0.44%.

Turning to `CC(C(=O)O)c1c[nH]c2ccccc12` (stereo not given), the Inhibition is 31.5%.

For the molecule `CN(C)c1cccc(C(=O)c2cccc(N(C)C)c2)c1`, the Inhibition is -0.28%.

As to `C/C(Cc1ccccc1)=N\NC(=O)c1c[nH]c2ccccc12`, the Inhibition was found to be 5.16%.

As for `COc1nc(Cl)c(C#N)c(-c2ccccc2)c1C#N`, the Inhibition was 31.9%.

`N#CC1=C(Cl)Oc2c(ccc3ccccc23)C1c1ccccc1` (stereo not given): the Inhibition was found to be 4.15%.

For the molecule `CCOC(=O)c1cc2c(N)c3c(nc2nc1C)CCCC3`, the Inhibition stood at 0.86%.

As to `CCOC(=O)N/N=C/c1ccccc1`, the Inhibition stood at 4.9%.

On to `c1ccc(Cn2ccc3ccccc32)cc1`, for which the Inhibition came to 4.28%.

As to `C=C1CN(C)c2c(C#N)cc(C#N)c(=N)n21`, the Inhibition stood at 2.03%.

For `CCOC(=O)c1cc2cc(OC)ccc2n1C`, the Inhibition was determined as 0.11%.

On to `Cl.N#Cc1c(N)nc(NCCO)c(C#N)c1-c1ccccc1`, for which the Inhibition was 1.4%.

On to `Cc1nc2c3cnn(-c4ccccc4)c3ncn2n1`, for which the Inhibition is 0.21%.

`N#CC1(Br)C(=NBr)Oc2ccc3ccccc3c2C1c1cccc([N+](=O)[O-])c1` (stereo not given): the Inhibition came out at 7.45%.

Turning to `COc1cccc(C2c3ccc4ccccc4c3OC(=NBr)C2(Br)C#N)c1` (stereo not given), the Inhibition is -0.64%.

Regarding `N#Cc1cccnc1N`, the Inhibition amounted to 1.57%.

Turning to `NNC(=O)CCc1c[nH]c2ccccc12`, the Inhibition stood at 0.67%.

`CCCC(C)NNC(=O)Cc1c[nH]c2ccccc12` (stereo not given): the Inhibition came to 0.38%.

With `Cc1ccc2[nH]c(=O)c(C=O)cc2c1`, the Inhibition turned out to be 1.79%.

Turning to `O=C(NNCc1ccco1)c1cc2ccccc2[nH]1`, the Inhibition is -0.84%.

As for `CC(C)CC(C)NNC(=O)c1cc2ccccc2[nH]1` (stereo not given), the Inhibition was -0.37%.

On to `COc1ccc(C2c3c(ccc4ccccc34)OC(=N)C2(Br)C#N)cc1OC` (stereo not given), for which the Inhibition came out at 7.63%.

Consider `O=C1OC(c2ccc([N+](=O)[O-])cc2)=NC1=Cc1ccccc1`, for which the Inhibition turned out to be 1.83%.

Consider `CC(=O)C(=Cc1ccccc1)C(=O)O[C@H]1C[C@H](C)CC[C@H]1C(C)C`, for which the Inhibition amounted to 10.8%.

With `CCOC(=O)C1=C(C)NC(N)=C(C#N)C1c1ccc(OC)cc1` (stereo not given), the Inhibition was 5.45%.

Take `COc1ccc2c(c1)cc(CN(C)C)n2C`: the Inhibition was -0.31%.

Regarding `NC1(C(=O)O)CC1c1ccc2c(c1)OCO2` (stereo not given), the Inhibition is -1.13%.

On to `Cc1ccc(C2C(C#N)=C(N)Oc3c2ccc2ccccc32)cc1` (stereo not given), for which the Inhibition was -0.54%.

Turning to `C#CCN1CCc2nc3nc(N4CCCC4)c(C#N)cc3c(N)c2C1`, the Inhibition came out at 1.92%.

For the molecule `CN(C)c1nc(N)c(C#N)c(-c2ccccc2)c1C#N`, the Inhibition stood at 0.74%.

As to `Cc1nc2c3cnn(-c4ccccc4)c3nc(C)n2n1`, the Inhibition was -1.82%.

On to `C#CCNc1nc(NC2CCN(Cc3ccccc3)CC2)c(C#N)c(-c2ccccc2)c1C#N`, for which the Inhibition came to 5.21%.

In the case of `Cc1nc2c(cc1C#N)c(N)nn2C`, the Inhibition came to 3.97%.

As for `COc1ccc(-c2cc(-c3cc4c(OC)ccc(OC)c4nc3Cl)cc(=O)[nH]2)cc1`, the Inhibition stood at 0.7%.
